For test [1], the target named is Calcium and integrin-binding protein 1 (Homo sapiens) (UniProt Q99828). In words: Primary qHTS for Identification of Calcium Integrin Binding Protein 1 (CIB1) Competitor (AID 1508620). Also: potency is read from the fitted curve at half-maximal effect.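 As to activity change, negative = inhibition: GST tagged CIB1 binding a fluorescein labelled alphaIIb integrin peptide tracer; top concentration of the series differs between compounds.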 The method, boiled down: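 CIB1-GST (1 uM final) and compound incubated 15 min at room temperature before adding FITC-alphaIIb peptide tracer (100 nM final). Competition for binding read by fluorescence polarization (ex 480, em 540) after another 15 min at room temperature.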

Test [2] can be described thus: Primary qHTS for small molecule stabilizers of the endoplasmic reticulum resident proteome: Secreted ER Calcium Modulated Protein (SERCaMP) assay (AID 1508630). The method in brief:
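The SH-SY5Y reporter protocol was run at 3 concentrations up to 38.3 uM (primary) or 11 concentrations (follow-up): 16 h compound, 100 nM thapsigargin for 4 h, then extracellular luciferase luminescence.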
Background: qHTS replaces the single test concentration by a dilution series.

The target of test [3] is Cytochrome P450 2D6 (Homo sapiens) (UniProt P10635). The test is described as follows: Cytochrome P450 family 2 subfamily D member 6 (CYP2D6) small molecule antagonists: luciferase biochemical (cell-free) qHTS assay (AID 1645840; active = well fitted curve in the direction sought with a large enough effect in the repeat runs; an effect the other way counts as inactive or inconclusive; also: nearly all actives have a fitted effect of over 55% in size; also: potency is read from the fitted curve at half-maximal effect). The method, boiled down:
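P450-Glo CYP2D6 system: proluciferin substrate converted by enzyme to luciferin, read by luminescence proportional to activity. Enzyme-substrate mix with compound 10 min at room temperature, then NADPH regeneration 1 h before detection reagent.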

Test [4] concerns the target Cytochrome P450 2C9 (Homo sapiens) (UniProt P11712). In words: Cytochrome P450 family 2 subfamily C member 9 (CYP2C9) small molecule antagonists: luciferase biochemical (cell-free) qHTS assay (AID 1645842; active = well fitted curve in the direction sought with a large enough effect in the repeat runs; an effect the other way counts as inactive or inconclusive; also: nearly all actives have a fitted effect of over 55% in size; also: potency is read from the fitted curve at half-maximal effect). The method, boiled down: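 P450-Glo CYP2C9 system: proluciferin substrate with enzyme in mix containing 0.4% BSA, 10 min at room temperature, then NADPH regeneration solution added and incubated 1 h at 37C. Detection reagent stopped reaction; luminescence read after 20 min as RLU.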

Test [5] is described as follows: Primary qHTS for inhibitors of nuclear receptor binding SET domain protein 2 (NSD2) in an isogenic RCH-ACV NSD2 p.E1099K mutant (9B) (AID 1645876). Also: nearly all actives have a fitted effect of over 70% in size. Also: potency is read from the fitted curve at half-maximal effect.
Test [6] can be described thus: Primary qHTS for inhibitors of nuclear receptor binding SET domain protein 2 (NSD2) in an RCH-ACV wild type WT cells (2C) (AID 1645877). Also: nearly all actives have a fitted effect of over 70% in size. Also: potency is read from the fitted curve at half-maximal effect.
For test [7], the target named is N-terminal Xaa-Pro-Lys N-methyltransferase 1 (Homo sapiens) (UniProt Q9BV86). In words: Confirmatory qHTS for Inhibitors of N-terminal methyltransferase 1 (NTMT1): MTaseGlo Assay (AID 1645874). Also: potency is read from the fitted curve at half-maximal effect; nearly all actives have a fitted effect of over 65% in size. The settings on record: NTMT1 enzyme, MTase-Glo SAH luminescence. The method, boiled down: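 Room-temperature NTMT1 reaction, 30 min, with 100 uM SAM and 1 uM SPKRIA substrate; enzyme 125 nM. Read-out: MTase-Glo luminescence, normalized to no-enzyme and DMSO controls.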

Test [8] deals with Catechol O-methyltransferase (Homo sapiens) (UniProt P21964). The test is described as follows: Confirmatory Screen for Target Class Profiling of Small Molecule Inhibitors of Methyltransferases (AID 1745852; calls by dose curve; also: potency is read from the fitted curve at half-maximal effect). Conditions: MTase-Glo luminescence, SAH detection, recombinant enzyme; measured here: COMT max response; stronger effect = lower value.
The target of test [9] is Guanidinoacetate N-methyltransferase (Homo sapiens) (UniProt Q14353). Described as above. The settings on record: activity change, negative = inhibition: at 57.3 µM (top of the series).
For test [10], the target named is Nicotinamide N-methyltransferase (Homo sapiens) (UniProt P40261). Described as above. Conditions: MTase-Glo luminescence, SAH detection, recombinant enzyme; measured here: NNMT max response; stronger effect = lower value.
Test [11] deals with Phenylethanolamine N-methyltransferase (Homo sapiens) (UniProt P11086). The test is described as above. Conditions: MTase-Glo luminescence, SAH detection, recombinant enzyme; measured here: PNMT max response; stronger effect = lower value.
In test [12] the target is Cytochrome P450 3A4 (Homo sapiens) (UniProt P08684). In words: Cytochrome P450 family 3 subfamily A member 4 (CYP3A4) small molecule antagonists: luciferase qHTS assay (AID 1645841; active = well fitted curve in the direction sought with a large enough effect in the repeat runs; an effect the other way counts as inactive or inconclusive; also: nearly all actives have a fitted effect of over 45% in size). The method in brief:
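Luminescent CYP3A4 activity readout: compounds plus enzyme-substrate mix 10 min at room temperature, reaction started with NADPH regenerating system for 1 h, stopped with detection reagent, read after 20 min. Ketoconazole served as control.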

The nature of test [13]: NCATS anti-infectives library activity on HEK293 viability as a counter-qHTS vs the C. elegans viability qHTS (AID 1745854).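 Also: HEK293 cells exposed to compounds for 24 hr before the viability read.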 The method, boiled down: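 Counter-screen for cytotoxicity: HEK293, 24 hr, 37C, compounds up to 41.7 uM final (a dilution series, 1:5). Readout CellTiter-Glo luminescence, 10 min RT. Digitonin control, […] uM final.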

Structures are written as SMILES. “And” between values parts separate entries of the source, which are not always exact repeats. Equal entries are not always repeated. Inconclusive results are not listed. A call without a number means that no potency is given here. The source made the active and inactive calls. Unless noted, calls follow the shape of the dose curve; as a rule, active = well fitted curve in the direction sought with a large enough effect; inconclusive = small, poorly fitted or top-dose-only effect, or another doubt; inactive = no such curve, though single readings can be large; an effect the other way counts as inactive or inconclusive.

Chain of Cytochrome P450 2C9 (Homo sapiens) (P11712 whole entry, looked up): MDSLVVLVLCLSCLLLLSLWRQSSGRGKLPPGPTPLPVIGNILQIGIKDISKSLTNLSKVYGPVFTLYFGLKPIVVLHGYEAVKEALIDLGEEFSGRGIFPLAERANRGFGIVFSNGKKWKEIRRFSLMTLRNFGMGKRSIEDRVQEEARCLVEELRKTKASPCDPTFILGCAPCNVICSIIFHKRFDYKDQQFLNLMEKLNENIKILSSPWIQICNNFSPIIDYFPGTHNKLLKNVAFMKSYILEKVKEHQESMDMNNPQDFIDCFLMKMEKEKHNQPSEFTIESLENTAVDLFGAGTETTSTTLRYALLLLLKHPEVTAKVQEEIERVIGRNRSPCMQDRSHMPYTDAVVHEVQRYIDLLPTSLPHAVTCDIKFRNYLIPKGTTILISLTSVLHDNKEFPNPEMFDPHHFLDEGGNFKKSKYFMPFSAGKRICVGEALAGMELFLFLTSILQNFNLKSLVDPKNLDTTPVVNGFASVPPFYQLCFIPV
Chain of Calcium and integrin-binding protein 1 (Homo sapiens) (Q99828 whole entry, looked up): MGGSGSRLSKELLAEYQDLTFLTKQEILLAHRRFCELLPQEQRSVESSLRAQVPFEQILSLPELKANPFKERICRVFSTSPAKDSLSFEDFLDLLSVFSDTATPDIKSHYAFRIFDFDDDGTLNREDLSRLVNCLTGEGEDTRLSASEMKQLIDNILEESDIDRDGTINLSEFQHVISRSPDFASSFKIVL
Chain of Cytochrome P450 2D6 (Homo sapiens) (P10635 whole entry, looked up): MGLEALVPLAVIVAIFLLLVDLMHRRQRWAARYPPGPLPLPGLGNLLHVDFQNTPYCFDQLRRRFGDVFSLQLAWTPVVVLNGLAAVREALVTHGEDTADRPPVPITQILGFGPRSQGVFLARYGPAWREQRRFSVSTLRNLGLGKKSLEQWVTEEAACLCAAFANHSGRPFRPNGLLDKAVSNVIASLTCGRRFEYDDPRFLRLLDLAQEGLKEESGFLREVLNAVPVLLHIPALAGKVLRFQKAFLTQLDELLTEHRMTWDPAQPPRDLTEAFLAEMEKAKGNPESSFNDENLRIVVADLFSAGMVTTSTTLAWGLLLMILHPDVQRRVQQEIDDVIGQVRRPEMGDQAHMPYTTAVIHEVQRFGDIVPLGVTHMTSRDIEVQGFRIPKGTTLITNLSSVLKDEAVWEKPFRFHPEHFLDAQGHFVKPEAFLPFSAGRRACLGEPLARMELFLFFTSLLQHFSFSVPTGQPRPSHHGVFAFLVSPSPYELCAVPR
Chain of Nicotinamide N-methyltransferase (Homo sapiens) (P40261 whole entry, looked up): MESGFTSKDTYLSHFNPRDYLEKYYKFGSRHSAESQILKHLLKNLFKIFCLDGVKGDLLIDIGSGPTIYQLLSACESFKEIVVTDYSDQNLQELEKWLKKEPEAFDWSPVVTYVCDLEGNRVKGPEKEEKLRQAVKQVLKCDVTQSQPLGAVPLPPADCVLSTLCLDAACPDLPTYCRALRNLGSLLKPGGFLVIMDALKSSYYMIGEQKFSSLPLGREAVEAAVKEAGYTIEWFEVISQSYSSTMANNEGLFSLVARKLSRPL
Chain of Catechol O-methyltransferase (Homo sapiens) (P21964 whole entry, looked up): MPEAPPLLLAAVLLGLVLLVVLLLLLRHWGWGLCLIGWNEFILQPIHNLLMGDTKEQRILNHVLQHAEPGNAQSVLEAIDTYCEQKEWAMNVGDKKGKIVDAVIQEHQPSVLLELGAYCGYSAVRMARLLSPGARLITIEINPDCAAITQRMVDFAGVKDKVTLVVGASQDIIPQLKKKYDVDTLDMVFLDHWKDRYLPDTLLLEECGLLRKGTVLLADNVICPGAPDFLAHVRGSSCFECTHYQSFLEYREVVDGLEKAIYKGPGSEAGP
Chain of Phenylethanolamine N-methyltransferase (Homo sapiens) (P11086 whole entry, looked up): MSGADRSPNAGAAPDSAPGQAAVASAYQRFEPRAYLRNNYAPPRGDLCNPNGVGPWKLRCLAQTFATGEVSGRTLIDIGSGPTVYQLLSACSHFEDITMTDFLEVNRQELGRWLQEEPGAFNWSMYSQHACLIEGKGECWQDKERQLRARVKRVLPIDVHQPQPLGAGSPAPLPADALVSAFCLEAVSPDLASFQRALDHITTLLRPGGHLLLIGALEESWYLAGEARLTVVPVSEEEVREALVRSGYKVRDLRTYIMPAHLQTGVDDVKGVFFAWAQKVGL
Chain of Cytochrome P450 3A4 (Homo sapiens) (P08684 whole entry, looked up): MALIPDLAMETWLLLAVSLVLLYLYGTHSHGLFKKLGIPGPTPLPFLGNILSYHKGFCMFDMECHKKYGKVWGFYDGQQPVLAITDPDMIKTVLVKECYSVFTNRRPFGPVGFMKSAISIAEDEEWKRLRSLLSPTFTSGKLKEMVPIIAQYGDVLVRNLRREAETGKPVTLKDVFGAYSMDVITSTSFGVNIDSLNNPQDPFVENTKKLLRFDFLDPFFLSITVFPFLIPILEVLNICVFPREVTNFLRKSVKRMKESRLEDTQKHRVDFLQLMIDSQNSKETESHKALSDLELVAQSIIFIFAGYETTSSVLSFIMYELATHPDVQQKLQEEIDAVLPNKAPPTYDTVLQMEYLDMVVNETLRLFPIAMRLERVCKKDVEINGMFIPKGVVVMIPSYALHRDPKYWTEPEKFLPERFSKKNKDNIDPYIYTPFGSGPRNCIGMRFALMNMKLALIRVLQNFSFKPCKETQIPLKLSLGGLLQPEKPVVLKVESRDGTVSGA
Chain of N-terminal Xaa-Pro-Lys N-methyltransferase 1 (Homo sapiens) (Q9BV86 whole entry, looked up): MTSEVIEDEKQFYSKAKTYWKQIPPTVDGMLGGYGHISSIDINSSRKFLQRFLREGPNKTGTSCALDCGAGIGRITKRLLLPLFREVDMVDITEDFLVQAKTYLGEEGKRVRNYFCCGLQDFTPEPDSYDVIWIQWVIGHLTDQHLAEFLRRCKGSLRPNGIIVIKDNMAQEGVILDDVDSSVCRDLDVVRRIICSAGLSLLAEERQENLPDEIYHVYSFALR

With `Nc1ncn([C@@H]2O[C@H](CO)[C@@H](O)[C@@H]2O)c(=O)n1`, the Potency result in test [1] was “inactive”. The outcome in test [2] is “inactive”.

With `O=c1c(O)c(-c2ccc(O)c(O)c2)oc2cc(O)ccc12`, the Potency result in test [1] is “inactive”. Besides, in test [2], the outcome is “inactive”.

Regarding `CC(=O)O[C@@]12CO[C@H]1C[C@H](O)[C@@]1(C)C(=O)[C@H](O)C3=C(C)[C@@H](OC(=O)C(O)[C@@H](NC(=O)OC(C)(C)C)c4ccccc4)C[C@@](O)([C@@H](OC(=O)c4ccccc4)[C@@H]21)C3(C)C` (some centres not stated), the Potency entry in [1] is “inactive”. Besides, in test [2], the outcome was “inactive”.

As for `CC[C@H]1OC(=O)[C@H](C)[C@@H](O[C@H]2C[C@@](C)(OC)[C@@H](O)[C@H](C)O2)[C@H](C)[C@@H](O[C@@H]2O[C@H](C)C[C@H](N(C)C)[C@@H]2O)[C@](C)(OC)C[C@@H](C)C(=O)[C@H](C)[C@@H](O)[C@]1(C)O`, in test [1], the Potency entry is “inactive”. Moreover, the outcome in test [2] was “inactive”.

In the case of `CCOc1cc2ncc(C#N)c(Nc3ccc(OCc4ccccn4)c(Cl)c3)c2cc1NC(=O)C=CCN(C)C`, in [1], the Potency entry is “inactive”. In [2], the outcome was “inactive”.

Regarding `C[C@H](NC(=O)C(C#N)=Cc1cccc(Br)n1)c1ccccc1`, the Potency result in test [1] was “inactive”. The outcome in test [2] was “inactive”.

Consider `O=C(O)[C@H](CC(=O)N1C[C@@H]2CCCC[C@H]2C1)Cc1ccccc1`, for which the Potency entry in [1] was “inactive”. Besides, the outcome in test [2] was “inactive”.

For the compound `CC(=O)[C@]1(O)Cc2c(O)c3c(c(O)c2[C@@H](O[C@H]2C[C@H](N)[C@@H](O)[C@H](C)O2)C1)C(=O)c1ccccc1C3=O`, the Potency in test [1] is 24.1 µM (active). Also, the outcome in [2] is “inactive”.

With `CCc1cnn2c(NCc3ccc[n+]([O-])c3)cc(N3CCCC[C@@H]3CCO)nc12`, the Potency entry in test [1] was “inactive”. Moreover, the outcome in [2] is “inactive”.

In the case of `CN(CC(=O)N(Cc1ccc(C2CCCCC2)cc1)c1ccc(C(=O)O)c(O)c1)S(=O)(=O)c1c(F)c(F)c(F)c(F)c1F`, the Potency entry in [1] is “inactive”. Moreover, the outcome in test [2] was “inactive”.

As for `NC[C@H]1O[C@H](O[C@H]2[C@@H](O)[C@@H](O[C@H]3O[C@H](CO)[C@@H](O)[C@H](N)[C@@H]3O)[C@H](N)C[C@@H]2N)[C@H](N)C[C@H]1O`, in test [1], the Potency result is “inactive”. In addition, the outcome in test [2] is “inactive”.

In the case of `O=C(NNC(=O)c1ccc(CNS(=O)(=O)c2ccc(F)c(Cl)c2)cc1)c1ccccc1`, the Potency entry in test [1] was “inactive”. In [2], the outcome was “inactive”.

On to `O=C(O)C[C@H](O)C[C@H](O)C=Cc1c(C2CC2)nc2ccccc2c1-c1ccc(F)cc1`, for which the Potency result in [1] is “inactive”. Further, in [2], the outcome is “inactive”.

As to `CC(C)N1[N]C(=C2C=c3cc(O)ccc3=N2)c2c(N)ncnc21`, in test [1], the Potency result was “inactive”. The outcome in test [2] is “inactive”.

In the case of `CC(=CC(=O)Nc1ccccc1C(=O)O)c1ccc2ccccc2c1`, the Potency result in [1] was “inactive”. Moreover, the outcome in [2] is “inactive”.

In the case of `CC(O)(C#Cc1ccc2c(c1)N(c1nc(N)ncc1Cl)CC2)c1nccs1` (configuration not stated), the Potency result in test [1] is “inactive”. Besides, the outcome in test [2] was “inactive”. The Potency in test [3] is 9.52 µM (active); in [4] it was 1.07 µM (active); in test [5], 13.2 µM (active); in test [6] it was 13.2 µM (active).

For the compound `O=C1CSC(=O)N1C(CCc1ccncc1)COc1ccc(-c2cccc([N+](=O)[O-])c2)cc1` (configuration not stated), the Potency entry in [1] and in test [3] was “inactive” each time. Further, the outcome in test [2] was “inactive”. For the same compound, the Potency was 14.8 µM (active) in test [5] and 11.8 µM (active) in test [6].

Turning to `COc1cc(C)c(C=CC(C)=CC=CC(C)=CC(=O)O)c(C)c1C`, the Potency entry in test [1] and in test [3] was “inactive” throughout. In [2], the outcome is “inactive”. Further, in test [4], the Potency is 23.9 µM (active).

For `O=C(O)C(=O)Nc1cccc(C2=NN=N[N]2)c1`, the Potency entry in [1] was “inactive”. In [2], the outcome was “inactive”.

Turning to `CCOc1cc2c(c(F)c1OCC)C(=N)N(CC(=O)c1cc(N3CCOCC3)c(OC)c(C(C)(C)C)c1)C2`, in test [1], the Potency entry is “inactive”. For the same compound, in test [2], the outcome was “inactive”. Further, the Potency in test [3] was 5.35 µM (active); in [4], 6.01 µM (active); in test [5], 23 µM (active); in test [6], 16.3 µM (active).

Turning to `O=C(Nc1cc2cc[nH]c2cn1)c1ccccc1`, in [1], the Potency entry was “inactive”. The outcome in test [2] is “inactive”. The Potency was 13.5 µM (active) in [3]; 4.77 µM (active) in test [4]; 6.31 µM (active) in test [7]; 12.9 µM (active) in test [5]; 9.16 µM (active) in [6]; 19.2 µM (active) in [9]. The activity was -83.5% in test [8], -77.9% in [10] and -83.3% in [11].

For the compound `CN(C)CC(=O)N1CCC(c2ccc(NC(=O)c3ncc(C#N)[nH]3)c(C3=CCCCC3)c2)CC1`, the Potency entry in [1], in test [3] and in test [4] was “inactive” throughout. The outcome in [2] was “inactive”. Moreover, the Potency in test [5] was 5.8 µM (active) and 11.8 µM (active); in [6], 10.3 µM (active) and 9.34 µM (active).

As to `CC(=O)OCC(=O)[C@@]1(O)CC[C@H]2[C@@H]3CCC4=CC(=O)CC[C@]4(C)[C@@H]3C(=O)C[C@@]21C`, in test [1], the Potency result was “inactive”. For the same compound, in [2], the outcome was “inactive”.

`Cn1cnc2c(F)c(Nc3ccc(Br)cc3F)c(C(=O)NOCCO)cc21`: the Potency entry in [1] and in [3] was “inactive” in each case. Besides, the outcome in [2] was “inactive”. Further, the Potency in test [4] is 9.52 µM (active).

As for `C[C@]12C=CC(=O)N[C@@H]1CC[C@H]1[C@H]3CC[C@@H](C(=O)Nc4cc(C(F)(F)F)ccc4C(F)(F)F)[C@@]3(C)CC[C@@H]12`, the Potency entry in [1] was “inactive”. For the same compound, the outcome in test [2] was “inactive”.

Consider `Cc1cnc(Nc2ccc(CN3CCOCC3)cc2)nc1Nc1cccc(S(=O)(=O)NC(C)(C)C)c1`, for which the Potency result in [1] was “inactive”. Further, the outcome in test [2] is “inactive”. Moreover, the Potency is 9.52 µM (active) in [3]; 1.34 µM (active) in [4]; 1.18 µM (active) and 578 nM (active) in test [5]; 1.05 µM (active) and 515 nM (active) in test [6]. Moreover, the activity in test [8] is -0.0774%; in test [10] it was -43.5%; in test [11] it was -4.34%. In test [9], this compound had an activity change, negative = inhibition of 0.454%.

On to `O=C1NC(O)CCN1[C@@H]1O[C@H](CO)[C@H](O)[C@H]1O` (some centres not stated), for which the Potency result in [1], in [3], in [12], in test [4], in [5] and in test [6] was “inactive” each time. In test [2], the outcome is “inactive”.

For `Cc1cc(O)c2c(c1)C(=O)c1cccc(O)c1C2=O`, the Potency entry in [1], in [3], in test [4], in test [5], in test [6] and in [13] was “inactive” in each case. In [2], the outcome was “inactive”.

Take `Cc1noc(-c2ccc(CSCCC(=O)O)cc2)c1NC(=O)OC(C)c1ccccc1Cl` (configuration not stated): the Potency result in [1], in test [3] and in [5] was “inactive” in each case. The outcome in test [2] was “inactive”. Further, the Potency in [4] is 12 µM (active).
